The results in this text go back to PubChem BioAssay AID431 (Sanford-Burnham Center for Chemical Genomics, 2006).

The campaign covered roughly 63,000 compounds. About 1,100 (1.7%) were called active. The list comes from a sample in which actives are over-represented; it also holds similar structures and randomly drawn compounds. Potency and affinity values are given separately. Unmarked numbers belong to inactive results.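 The calls were made as follows: active = compounds whose percent cytotoxicity in the single-dose primary screen, scaled between solvent and toxic-drug controls, exceeds 50; inactive = the rest.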

A short description of this experiment: viability loss of HPDE-C7K cells – cell-based, fluorescence, HTS, primary screen (AID 431).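 Also: 0% = DMSO solvent wells and 100% = doxorubicin-treated wells.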 The note with it: HPDE-C7K KRASV12 cells, Alamar Blue viability, 48 h; at 10 µM; stronger effect = higher value. For orientation: Resazurin is reduced to fluorescent resorufin, in cell work by metabolically active cells.
For the molecule `c1coc(CNc2ncnc3sc4c(c23)CCCCC4)c1`, the cytotoxicity is -13.4%. Turning to `CC(C)N1CC=C2C(C#N)=C(N)C(C#N)(C#N)C(c3ccccc3)C2C1` (stereo unspecified), the cytotoxicity is 27.9%.

In the case of `COc1ccc(OC)c(S(=O)(=O)n2nnc3ccccc32)c1`, the cytotoxicity was 11.6%.

For the molecule `Cc1nc(C)c(-c2csc(NCc3ccco3)n2)s1`, the cytotoxicity is -14.9%. The result for `COc1ccc(-c2[nH]ncc2-c2ccc(Cl)cc2)c(O)c1` reads 47%; that for `O=C(NCc1ccc(F)cc1)c1cc2n(n1)C(C(F)(F)F)CC(C1CC1)N2` (stereo unspecified), -22%; that for `C/C=C(\CS(=O)(=O)c1ccccc1)S(=O)(=O)c1ccccc1`, 42.2%. The result for `Cc1ccccc1-c1noc(-c2ccc(O)cc2)n1` reads 29.6%. Regarding `Cc1c(C(=O)NCc2ccoc2)oc2ccc3c(c12)C(=O)CC(C)(C)O3`, the cytotoxicity is 36.4%.

Regarding `CCCCNC(=O)c1c(N)n(/N=C/c2cccnc2)c2nc3ccccc3nc12`, the cytotoxicity was 12.3%. With `CCCn1c(SCC(=O)NC(=O)NCc2ccco2)n[nH]c1=O` the figure was -2.3%. With `CCN1CCN(Cc2cc(=O)oc3cc(C)cc(C)c23)CC1`, the cytotoxicity was 7.2%. For `CN(C)c1ccc(-c2nn3c(-c4ccc(Cl)cc4Cl)nnc3s2)cc1`, the cytotoxicity is 50.5% (active). With `FC(F)(F)c1cc(-c2ccccc2)nc(N2CCCCC2)n1` the figure was -12.8%; with `CCCCN(CC)S(=O)(=O)c1ccc(C(=O)Nc2nnc(COC)o2)cc1`, 3.4%; with `Cc1csc(SCc2c(C(=O)O)oc3ccccc23)n1`, -0.8%. On to `Cn1nc(-c2ccc(Cl)cc2)c2cc(C(=O)N3CCN(c4ccccn4)CC3)sc21`, for which the cytotoxicity was -7.2%. As to `CC1=C(C(=O)OC(C)C)C(c2cccs2)N2C(=O)CCSC2=N1` (stereo unspecified), the cytotoxicity was 10.1%.

On to `CCOC(=O)c1sc(NC(=O)CSc2nnnn2-c2ccccc2)nc1C`, for which the cytotoxicity was 9.6%. With `COc1ccccc1-c1nnc2sc(-c3cc4ccccc4o3)nn12` the figure was 61.8% (active); with `COC(=O)c1c(C(=O)OC)c2n(c1C)Cc1ccccc1C2`, 3%. With `Cc1ccc(Cl)cc1NC(=O)CC(O)(C(F)(F)F)C(F)(F)F` the figure was 57.3% (active); with `COc1ccc(NS(=O)(=O)c2ccc(O)c(C(=O)OCC(=O)N3CC(C)OC(C)C3)c2)cc1` (stereo unspecified), 11.2%. The result for `CCC(C)(C)n1nnnc1C(c1ccc(C)cc1)N1CCN(Cc2cccnc2)CC1` (stereo unspecified) reads -32%; that for `CSc1nc2sc3c(c2c2nnnn12)CCC3`, 6.6%. For the molecule `CC(C)c1ccc(NC(=O)C(c2ccccc2)N2CCN(C(=O)c3ccco3)CC2)cc1` (stereo unspecified), the cytotoxicity was -11.8%.

With `CCOC(=O)NC(Nc1ncccn1)(C(F)(F)F)C(F)(F)F`, the cytotoxicity is -17.3%. The result for `COc1ccc(S(=O)(=O)N(C)CC(=O)Nc2cccc(C(C)=O)c2)cc1` reads -14.2%; that for `CCn1ncc(C2=NOC(C(=O)NCc3ccccc3)C2)c1C` (stereo unspecified), 48.7%.

In the case of `O=C(Oc1c(Cl)cc(Cl)c2cccnc12)N1CCCCC1`, the cytotoxicity is 10.8%. For `O=C(CNCCC1=CCCCC1)Nc1ccccc1N1CCCCC1`, the cytotoxicity is 74.2% (active).

As to `COc1cc(C(=O)NCc2ccc(-c3nc4ccccc4o3)cc2)cc(OC)c1OC`, the cytotoxicity is 2.5%. Consider `Cc1ccc(N(CC(=O)Nc2ccc3c(c2)OCCO3)S(=O)(=O)c2c(C)n[nH]c2C)cc1`, for which the cytotoxicity is 9.8%. The result for `CCN1CCc2c(C#N)c(N3CCCCC3)nc(NCc3ccccc3)c2C1` reads 51.6% (active); that for `CSc1nnc([C@H](C)NC(=O)OC(C)(C)C)o1`, -22.1%.

On to `COC(=O)C1=C(C)N=c2s/c(=C/c3ccoc3)c(=O)n2C1c1ccccc1` (stereo unspecified), for which the cytotoxicity is 8.9%. For `Cc1ccccc1C(=O)N1CCC(C(=O)Nc2cccc(F)c2)CC1`, the cytotoxicity was 3%.

As to `COc1cc2c(cc1NC(=O)CCCN1C(=O)CCC1=O)oc1ccccc12`, the cytotoxicity is 15.2%. For the molecule `CCCCCCc1cc2cc(C(=O)NC)c(=N)oc2cc1O`, the cytotoxicity was 30.5%. Turning to `CCCCOc1ccc(C(=O)OC2CC(C)N(C)CC2C)cc1` (stereo unspecified), the cytotoxicity was 81.6% (active).

For the molecule `COC(=O)CSc1nc(-c2cccs2)ccc1C#N`, the cytotoxicity was 12.6%. Take `Cc1ccc(S(=O)(=O)N(C)CCCC(=O)NCc2ccc3c(c2)OCO3)cc1`: the cytotoxicity is -7.5%.

For the molecule `O=S(=O)(c1ccc(-c2cn3ccccc3n2)cc1)N1CCOCC1`, the cytotoxicity was -9.8%.

Turning to `CCOC(=O)Nc1ccc2c(c1)N(C(=O)CCN1CCOCC1)c1ccccc1S2=O` (stereo unspecified), the cytotoxicity is 69.3% (active). With `CCC(C)C1C(C#N)=C(N)Oc2n[nH]c(C)c21` (stereo unspecified) the figure was 7.5%; with `Cc1c(C(=O)OC2CCCCC2)[nH]c2c1C(=O)CC(C)(C)C2`, 3.6%. Turning to `COCCNC(=O)c1cc2cc(Br)cc(OC)c2oc1=O`, the cytotoxicity was 0.9%. The result for `CCCn1c(Sc2nnnn2-c2ccccc2)n[nH]c1=O` reads -14.1%; that for `CC1=C(C(=O)N2CCOCC2)C(c2ccsc2)C2=C(CCCC2=O)N1` (stereo unspecified), 4.5%. Regarding `Cc1cccc(Nc2ccccc2C(=O)O)c1C`, the cytotoxicity was 6%. As to `Cc1ccc(CNC(=O)c2cc3c(=O)n4ccccc4nc3n(Cc3ccco3)c2=N)cc1`, the cytotoxicity is 98.3% (active). The result for `COC(=O)Cc1ccc(NC(=O)c2ccc(Br)o2)cc1` reads 8.9%. As for `O=C(Nc1ccccc1C(=O)N1CCCCCC1)c1cccc(S(=O)(=O)N2CCOCC2)c1`, the cytotoxicity was 6.4%.

As for `Cc1onc(-c2ccccc2)c1C(=O)Nc1cc(C(F)(F)F)ccc1N1CCOCC1`, the cytotoxicity was 60.3% (active). The result for `COC(=O)c1ccc(Oc2cc(C)nc(NCc3ccccc3)n2)cc1` reads 1.6%; that for `CN1C(=O)NC(NC(=O)c2cccs2)(C(F)(F)F)C1=O` (stereo unspecified), -12.1%. `CCc1c(C)nc2ncnn2c1NCCc1ccc(OC)c(OC)c1`: the cytotoxicity was -12.5%. As for `CCOc1ccc2[nH]c(=O)c(CN(Cc3ccco3)C(=O)c3ccc(Br)cc3)cc2c1`, the cytotoxicity is 21.8%. The result for `CCOc1ccc(S(=O)(=O)Nc2cccc(Cl)c2)cc1` reads 65% (active); that for `O=C(NCc1ccccn1)C1CCN(S(=O)(=O)c2cccs2)CC1`, -6.5%. The result for `Cn1c(NCCCO)nc2c(c1=O)C1(CCCCC1)Cc1ccccc1-2` reads 51.9% (active). The result for `CCc1nnc(NC(=O)c2cccc(OC)c2)s1` reads 9.1%; that for `CCOc1ccc(N2Cc3ncccc3C2=O)cc1`, -0.1%; that for `O=C(COc1ccccc1)Nc1cccc(-c2nnc(-c3ccccc3)o2)c1`, 8.5%. Turning to `CCc1[nH]nc2c1C(C(C)C)C(C#N)=C(N)O2` (stereo unspecified), the cytotoxicity was -20.8%. Take `OC(COc1ccc(Cl)cc1)CN1C2=NCCCN2c2ccccc21` (stereo unspecified): the cytotoxicity is 6.4%. `COc1ccc(CCNC2CC(=O)N(CCc3ccc(OC)c(OC)c3)C2=O)cc1OC` (stereo unspecified): the cytotoxicity is 6.1%. Take `N#CC1=C2SCN(c3ccccc3)CN2C(=O)CC1c1cccs1` (stereo unspecified): the cytotoxicity is 2.6%. In the case of `CC(=Nc1ccccc1)Nc1ccccc1`, the cytotoxicity was -3.8%. Regarding `COc1ccc(CCCc2nnc(SCC(=O)Nc3nccs3)n2C)cc1C`, the cytotoxicity is -0.1%. Consider `CCOC(=O)c1ccc(NC(=O)C2CCN(S(=O)(=O)c3ccccc3)CC2)cc1`, for which the cytotoxicity was 6.6%. The result for `COc1cccc(NC(=O)CSC2=C(C#N)C(c3ccco3)C3=C(CCCC3=O)N2)c1` (stereo unspecified) reads 15.3%; that for `CN(CC(=O)Nc1ccc(C#N)cc1)Cc1ccc(Cl)cc1`, 2.8%. As to `Cn1c(SCC(=O)NCc2cccs2)nnc1-c1cccs1`, the cytotoxicity was -2.7%. For the molecule `CCCCOc1ccc(/C(O)=C2/C(=O)C(=O)N(CCCOC)C2c2ccncc2)cc1C` (stereo unspecified), the cytotoxicity is -8.2%. With `O=S(=O)(Cc1ccccc1)NCc1ccccn1`, the cytotoxicity is 1.9%. As for `Cc1noc(C)c1COC(=O)CCCOc1ccc(Cl)cc1Cl`, the cytotoxicity is 5.6%. Regarding `c1csc(-c2cnc3ccccc3n2)c1`, the cytotoxicity is 3.7%. The result for `Fc1ccccc1-c1nc(NCCCN2CCOCC2)c2ccccc2n1` reads 11.7%.

For `CCCCC(=O)Nc1cccc2c1C(=O)N(c1ccccc1)C2=O`, the cytotoxicity is -0.9%. `COc1cc(-c2nnc(-c3cccs3)o2)cc(OC)c1OC`: the cytotoxicity was -28.7%.

`CCOc1ccc2nc(NCCO)[nH]c2c1`: the cytotoxicity is 4.8%. With `CCOC(=O)c1[nH]c(C)c(C(=O)Nc2ccc(C)c(F)c2)c1C` the figure was 0.8%; with `COC(=O)Nc1nc2ccc(Sc3ccccc3)cc2[nH]1`, 57.5% (active); with `CCCC(=O)CN1C(=O)C2(OCCO2)c2ccccc21`, -6.1%. The result for `CCc1nnc(NC(=O)CSc2nnc(CSc3nc(C)cc(C)n3)n2C)s1` reads 10.6%; that for `COc1cc(C(=O)OC(C)CN2CCN(C)CC2)cc(OC)c1OC` (stereo unspecified), -37.3%; that for `COc1ccc(C(=O)Oc2c(CN3CCOCC3)cc(Cl)c3cccnc23)cc1OC`, 13.7%. As for `CCOc1cc(NC(=O)c2ccco2)c(OCC)cc1NC(=O)c1cc(OC)c(OC)c(OC)c1`, the cytotoxicity is 7.5%. With `COc1ccccc1NC(=O)CSc1nnc(-c2ccncc2)o1` the figure was -3.6%. On to `CC1CN(C(=O)c2cc3cc(Cl)cc(Cl)c3oc2=O)CC(C)O1` (stereo unspecified), for which the cytotoxicity is -12.2%. With `COC(=O)COc1ccc(S(=O)(=O)NCCC2=CCCCC2)cc1C` the figure was -19.8%; with `Cc1n[nH]c(C)c1S(=O)(=O)N1CCN(C(=O)c2ccco2)CC1`, 4%; with `CN(CCOC(=O)c1ccc2c(c1)OCCO2)Cc1ccccc1`, -8%.

In the case of `Cc1ccc2[nH]c(=O)c(CN(CCc3ccccc3)C(c3nnnn3Cc3ccco3)C(C)C)cc2c1` (stereo unspecified), the cytotoxicity is 60.2% (active). With `CC(=O)c1sc(NC(=O)C2(F)C(F)(F)C(F)(F)C(F)(F)C(F)(F)C2(F)F)nc1C` the figure was 51% (active); with `COc1ccccc1N1CCN(Cc2ccc(OC)c(OC)c2OC)CC1`, -15.5%.

For the molecule `COCCNC(=O)CN1CCOc2ccccc21`, the cytotoxicity is -4.3%. With `CC(C)=C(C#N)c1nc2ccccc2s1` the figure was -11.4%. The result for `CCCn1c(CNS(=O)(=O)c2ccc(C)cc2)nc2ccccc21` reads 5.2%; that for `c1ccc(C(CN2CCOCC2)c2ccccc2)cc1`, -15.2%.
